Test results reported in article PMC4242493, “Sequence specificity incompletely defines the genome-wide occupancy of Myc”.
The full ranking holds about 33,000 sequences; the median of “normalized occupancy” is about 0.075, and the highest 2% start at about 0.095. The list comes from a sample in which the highest values are over-represented; it also holds similar and randomly drawn sequences.

What follows are sequences tested against MaxL homodimer (Homo sapiens, UniProt P61244 1-160) (assay: universal protein-binding microarray (PBM); PBS-based mixture, 10 nM His-tagged protein dimer, 2% milk, 200 ng/uL BSA, 50 ng/uL salmon testes DNA, 0.02% TX-100; detection with Alexa 488 anti-His antibody;; high values mean tight binding). Conditions: protein: recombinant; tags: C-terminal His-tag (pET21a); chain copies: 2; dsDNA, one strand shown.
MaxL homodimer, sequence (P61244 whole entry): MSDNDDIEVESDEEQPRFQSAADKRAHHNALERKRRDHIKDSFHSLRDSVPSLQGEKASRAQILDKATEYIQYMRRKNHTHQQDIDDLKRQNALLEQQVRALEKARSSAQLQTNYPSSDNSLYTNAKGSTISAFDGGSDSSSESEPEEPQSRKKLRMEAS
Method in brief: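 Agilent 4 x 44 K arrays carrying the 'all 10-mer' universal design were incubated with His-tagged protein dimer at 10 nM. Protein that bound was tagged using fluorophore-conjugated anti-His antibody at 10 ng/μL, and a GenePix 4400A scanned the arrays to give an intensity for every 8-mer. Each binding occupancy value expresses an intensity relative to the top-ranked intensity.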
In the case of GAAGTGAC, the binding signal is reported as 0.0733 normalized occupancy. With CGATTGGC the binding signal was 0.0736 normalized occupancy. GGATCGGA showed a binding signal of 0.0725 normalized occupancy. Sequence CTTATTAC has a binding signal of 0.0796 normalized occupancy. For ACGTAGCC, the binding signal was 0.0725 normalized occupancy. In the case of CTCAACAA, the binding signal is reported as 0.0728 normalized occupancy. CCCCATGC showed a binding signal of 0.107 normalized occupancy. In the case of ACACGCGG, the binding signal is reported as 0.143 normalized occupancy. Work on ACCTCTAT yielded a binding signal of 0.0776 normalized occupancy. In the case of CAGGTGCC, the binding signal is reported as 0.0785 normalized occupancy. In the case of GTCATGCA, the binding signal is reported as 0.0869 normalized occupancy. CCCGTGGC showed a binding signal of 0.0811 normalized occupancy. CCGCATGA was tested, and the binding signal was 0.113 normalized occupancy. Work on AAAAACCA yielded a binding signal of 0.0806 normalized occupancy. CATTCGCA gave a binding signal of 0.078 normalized occupancy. CCCATGGA gave a binding signal of 0.0846 normalized occupancy. ACTCGTGG showed a binding signal of 0.0955 normalized occupancy. In the case of ATGAGGGA, the binding signal is reported as 0.0908 normalized occupancy. In the case of CAGCATGG, the binding signal is reported as 0.13 normalized occupancy. In the case of CATGCGAA, the binding signal is reported as 0.0898 normalized occupancy. In the case of GGCGTGTA, the binding signal is reported as 0.0895 normalized occupancy. Sequence AAGTGCAG has a binding signal of 0.0763 normalized occupancy. In the case of AGCATCCC, the binding signal is reported as 0.077 normalized occupancy. For AACTCCAG, the binding signal was 0.0726 normalized occupancy. AAACGTAC was tested, and the binding signal was 0.074 normalized occupancy. TAAGTACA was tested, and the binding signal was 0.0831 normalized occupancy. ATGTGATC gave a binding signal of 0.0964 normalized occupancy. Work on CAAGTGGC yielded a binding signal of 0.0744 normalized occupancy. CATGGTCG gave a binding signal of 0.0925 normalized occupancy. With ACATGCTC the binding signal was 0.106 normalized occupancy. Work on AAACGTGC yielded a binding signal of 0.101 normalized occupancy. Sequence ACGAGACA has a binding signal of 0.0856 normalized occupancy. For CCCACACA, the binding signal was 0.0838 normalized occupancy. In the case of CCATTCGC, the binding signal is reported as 0.0743 normalized occupancy. ATGGAAGC was tested, and the binding signal was 0.0783 normalized occupancy. ATATGCCG was tested, and the binding signal was 0.0773 normalized occupancy. Work on TCGTGCCA yielded a binding signal of 0.0874 normalized occupancy. Sequence ACTTCGGG has a binding signal of 0.0726 normalized occupancy. AAACTCAT showed a binding signal of 0.0797 normalized occupancy. AACGTGGC gave a binding signal of 0.107 normalized occupancy. In the case of ACGTGCCC, the binding signal is reported as 0.0948 normalized occupancy. Sequence ACACATGA has a binding signal of 0.107 normalized occupancy. GAATGTAC showed a binding signal of 0.0769 normalized occupancy. ACACCTGC gave a binding signal of 0.0956 normalized occupancy. ATGTGGGG gave a binding signal of 0.0878 normalized occupancy. ATAACATC showed a binding signal of 0.0807 normalized occupancy. AGGTAACC was tested, and the binding signal was 0.0749 normalized occupancy. With ATGCGTGG the binding signal was 0.106 normalized occupancy. CCACGCCC was tested, and the binding signal was 0.0948 normalized occupancy. With CCTCGTTC the binding signal was 0.0806 normalized occupancy. Sequence ACGATTTC has a binding signal of 0.0741 normalized occupancy. In the case of GCACATGC, the binding signal is reported as 0.159 normalized occupancy. With GGAGAGAC the binding signal was 0.0742 normalized occupancy. For ACGTGGCA, the binding signal was 0.106 normalized occupancy. Sequence TCACGAGA has a binding signal of 0.0875 normalized occupancy. With AAGCCATC the binding signal was 0.0756 normalized occupancy. For CATCCACG, the binding signal was 0.108 normalized occupancy. AACGTCCG was tested, and the binding signal was 0.0721 normalized occupancy. In the case of ATGTTCAG, the binding signal is reported as 0.0809 normalized occupancy. In the case of GGGTGACC, the binding signal is reported as 0.0751 normalized occupancy. With ACGGGGAC the binding signal was 0.0795 normalized occupancy. For CCATGCAA, the binding signal was 0.0895 normalized occupancy. For CTCCCTCC, the binding signal was 0.0789 normalized occupancy. GACCTTGA was tested, and the binding signal was 0.0732 normalized occupancy. For GATGCTAC, the binding signal was 0.081 normalized occupancy. Work on ACACATTC yielded a binding signal of 0.0866 normalized occupancy. For GACATGCA, the binding signal was 0.0909 normalized occupancy. For ATCCAGAG, the binding signal was 0.0719 normalized occupancy. With AATGCGCA the binding signal was 0.0804 normalized occupancy. Sequence CATGACCA has a binding signal of 0.0957 normalized occupancy. In the case of CCACCATC, the binding signal is reported as 0.0768 normalized occupancy. For CATTAGAA, the binding signal was 0.0752 normalized occupancy. ACCGTGTC showed a binding signal of 0.072 normalized occupancy. Work on CAGGTGTC yielded a binding signal of 0.0839 normalized occupancy. AACGTCCA showed a binding signal of 0.0778 normalized occupancy. In the case of CGTGCTGA, the binding signal is reported as 0.095 normalized occupancy. CAGCGTCA gave a binding signal of 0.0719 normalized occupancy. CGTGTGTA gave a binding signal of 0.0944 normalized occupancy. In the case of CATACGGG, the binding signal is reported as 0.0812 normalized occupancy. With ATGGTAGG the binding signal was 0.0818 normalized occupancy. In the case of ATAAGCTG, the binding signal is reported as 0.0801 normalized occupancy. Work on ATAGTCTG yielded a binding signal of 0.0754 normalized occupancy. In the case of CCCGCGGG, the binding signal is reported as 0.0758 normalized occupancy. ACATACAG was tested, and the binding signal was 0.0868 normalized occupancy. CGATATGC showed a binding signal of 0.0806 normalized occupancy. Work on AGGAACAG yielded a binding signal of 0.0793 normalized occupancy. Sequence AGAGATTC has a binding signal of 0.0757 normalized occupancy. Work on CCACGTTC yielded a binding signal of 0.0913 normalized occupancy. Work on AATTCGAG yielded a binding signal of 0.0732 normalized occupancy. For ATAACATA, the binding signal was 0.0882 normalized occupancy. CATGACCG showed a binding signal of 0.0795 normalized occupancy. With CACGCAAG the binding signal was 0.0838 normalized occupancy. Sequence ACCTGTAA has a binding signal of 0.0823 normalized occupancy. With AAGCACGG the binding signal was 0.0779 normalized occupancy. Sequence ATGGATGC has a binding signal of 0.082 normalized occupancy. With ATGATAAG the binding signal was 0.0844 normalized occupancy. ATGAGAGC gave a binding signal of 0.078 normalized occupancy. Sequence ACAATAGA has a binding signal of 0.0762 normalized occupancy. Work on CCGTGCTC yielded a binding signal of 0.0737 normalized occupancy. ACGTGAAA was tested, and the binding signal was 0.097 normalized occupancy. With ATGCGTCC the binding signal was 0.0782 normalized occupancy. Work on CCGCGAGG yielded a binding signal of 0.0805 normalized occupancy. Sequence CCCGTAAA has a binding signal of 0.0752 normalized occupancy. With AGTCACGC the binding signal was 0.0989 normalized occupancy. With CGCGTCGA the binding signal was 0.0756 normalized occupancy. For AGCCATGG, the binding signal was 0.0832 normalized occupancy. For ACGCATAC, the binding signal was 0.0842 normalized occupancy. With CAAGCATC the binding signal was 0.0744 normalized occupancy. Sequence GCATGTAA has a binding signal of 0.0836 normalized occupancy. Sequence GATCATCC has a binding signal of 0.0784 normalized occupancy. Sequence CCACGGGG has a binding signal of 0.097 normalized occupancy. CCCATACC showed a binding signal of 0.0872 normalized occupancy. Work on CCCTAACC yielded a binding signal of 0.0758 normalized occupancy. For ACTACTAT, the binding signal was 0.0796 normalized occupancy. With CGAAAATC the binding signal was 0.0726 normalized occupancy. In the case of ACCACAGG, the binding signal is reported as 0.0732 normalized occupancy. With ACACCACG the binding signal was 0.0983 normalized occupancy. In the case of CAGGTGTA, the binding signal is reported as 0.0957 normalized occupancy. ACGCGTGA gave a binding signal of 0.114 normalized occupancy. For GCCATGAC, the binding signal was 0.0739 normalized occupancy. ACTTGGGG gave a binding signal of 0.0791 normalized occupancy. Sequence CTCCACGA has a binding signal of 0.0817 normalized occupancy. In the case of AAGGACAC, the binding signal is reported as 0.0757 normalized occupancy. ACACGTCT gave a binding signal of 0.0781 normalized occupancy. AAAGCATA gave a binding signal of 0.0783 normalized occupancy. Sequence GGTGGTAA has a binding signal of 0.0793 normalized occupancy. Sequence AACACGGA has a binding signal of 0.0756 normalized occupancy. Sequence ACAAATGT has a binding signal of 0.079 normalized occupancy. In the case of CTACACGC, the binding signal is reported as 0.0967 normalized occupancy. With ACCGTCCA the binding signal was 0.0727 normalized occupancy. Work on GTGCTGAA yielded a binding signal of 0.0776 normalized occupancy. CCAACAAG gave a binding signal of 0.0776 normalized occupancy. With ACATCCCG the binding signal was 0.0795 normalized occupancy. In the case of AAGAACTC, the binding signal is reported as 0.0732 normalized occupancy. AAGTGTTC showed a binding signal of 0.0784 normalized occupancy. With CCATGACC the binding signal was 0.0831 normalized occupancy. GCATGAGA was tested, and the binding signal was 0.0947 normalized occupancy. For ATGCGTTC, the binding signal was 0.0856 normalized occupancy. With CATCACGC the binding signal was 0.0961 normalized occupancy. In the case of AGCCACGC, the binding signal is reported as 0.109 normalized occupancy. CTTACTAA showed a binding signal of 0.0721 normalized occupancy. AAACAGCA gave a binding signal of 0.0759 normalized occupancy. ACCTTATG showed a binding signal of 0.0812 normalized occupancy. Work on AGCTATAA yielded a binding signal of 0.0785 normalized occupancy. For AATGTATC, the binding signal was 0.0876 normalized occupancy. In the case of CTGCATGC, the binding signal is reported as 0.1 normalized occupancy. Work on CGCACAAA yielded a binding signal of 0.0718 normalized occupancy. Sequence ATATGCAC has a binding signal of 0.092 normalized occupancy. With GCACGTAC the binding signal was 0.0883 normalized occupancy. CGACGTCA gave a binding signal of 0.0748 normalized occupancy. Work on ATGCCCAG yielded a binding signal of 0.0765 normalized occupancy. ACGTCTAA gave a binding signal of 0.0724 normalized occupancy. In the case of CTACGCCA, the binding signal is reported as 0.0777 normalized occupancy. In the case of ACACGAAT, the binding signal is reported as 0.0776 normalized occupancy. In the case of CATGTATC, the binding signal is reported as 0.0975 normalized occupancy. In the case of CACGTGGC, the binding signal is reported as 0.837 normalized occupancy. Work on GATTGCAC yielded a binding signal of 0.0761 normalized occupancy. Work on CGTGAAGA yielded a binding signal of 0.0801 normalized occupancy. In the case of CGCGTGGC, the binding signal is reported as 0.154 normalized occupancy. Sequence CTGGCACA has a binding signal of 0.0744 normalized occupancy. TATGCTCA showed a binding signal of 0.0848 normalized occupancy. AGTGCTAG gave a binding signal of 0.0731 normalized occupancy. In the case of AGTAACTC, the binding signal is reported as 0.0742 normalized occupancy. With CATAGGCG the binding signal was 0.0751 normalized occupancy. In the case of AGCCACGA, the binding signal is reported as 0.0883 normalized occupancy. With CATCTTCA the binding signal was 0.0786 normalized occupancy. With ACCGTACA the binding signal was 0.0768 normalized occupancy. With AACGCATC the binding signal was 0.0731 normalized occupancy. ATGTATTC was tested, and the binding signal was 0.0814 normalized occupancy. Sequence AGACGTCC has a binding signal of 0.0732 normalized occupancy. For GGCGTGGA, the binding signal was 0.0968 normalized occupancy. Sequence AGACCCTC has a binding signal of 0.0752 normalized occupancy.
